Bioassay records deposited in PubChem by National Center for Advancing Translational Sciences (NCATS).
HTT cytoprotect: Huntington cell model cytoprotection by ATP luminescence; Potency, µM (series often up to 56.4 µM), hits mostly activators; AID 1471; PC12 HTT-Q103 induced, cytoprotection, ATP luminescence, 40 h; hit rate 0.14% among 230,000; further: nearly all actives have a fitted effect of over 45% in size
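PC12 cells with ecdysone-inducible HTT exon 1 Q103-GFP, induced with 100 nM tebufenozide and co-treated with library compounds in a dose series (1536-well, 1500 cells/well). Cytoprotection read as ATP content by ATPlite luminescence.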
HPGD inh: inhibitors of human 15-hydroxyprostaglandin dehydrogenase (HPGD); P15428; purified HPGD, NADH fluorescence kinetic, PGE2 substrate; Potency, µM, actives largely listed as inhibitors; hit rate 4.3% among 150,000; AID 894; active means well fitted inhibition curve with a large enough effect, not every such curve was filed as active; inconclusive means small, poorly fitted or top-dose-only effect, or another doubt; inactive means no such curve, though single readings can be large or run the other way
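NADH formation kinetics: reaction with 30 uM PGE2 and 1 mM NAD+ (final), 20 nM enzyme, Tris-HCl pH 8 with Tween 20, after 15 min compound preincubation at room temperature. Fluorescence change, last versus first of five reads.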
HTT aggregate: reduces HttQ103-GFP aggregates in PC12 cells. PC12 HttQ103-GFP aggregates, Acumen cytometry, 40 h. Potency, µM (doses to about 46.1 µM), hits mostly inhibitors. hit rate 1.1% among 220,000. AID 1688; further: nearly all actives have a fitted effect of over 60% in size
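Multiplexed with ATP-based cell death, this channel scores GFP aggregates in PC12 cells expressing inducible HTTex1-Q103-GFP. Induction used 100 nM tebufenozide; compounds were tested in concentration series.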
Luc counter: blocks Kinase-Glo luciferase, a counter-screen artifact | Kinase-Glo luciferase, ATP luminescence, 8 min | AID 1379 | hit rate 0.28% among 200,000 | Q27757 | Potency, µM (titrated, usually from 38.3 µM), usual class: inhibitors; further: nearly all actives have a fitted effect of over 60% in size
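Light output from Kinase-Glo luciferase with luciferin and 10 uM ATP in 50 mM imidazole pH 7.2, KCl, MgCl2, Tween 20, BSA; compound pin-delivered, 8-min ambient incubation, then luminescence read.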
Lamin A splicing: changes lamin A minigene splicing in HeLa cells; HeLa LMNA splicing GFP/RFP minigene ratio, 48 h; AID 1487; Potency, µM (doses to about 46.1 µM), hits mostly inhibitors; hit rate 0.01% among 200,000; active means well fitted inhibition curve with a large enough effect in the signal ratio, with a control signal flat, not every such curve was filed as active; inconclusive means small, poorly fitted or top-dose-only effect, or effect the other way, or a change in a side signal; the % refers to the signal ratio
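S3 HeLa cells stably expressing lamin A-EGFP splicing minigene plus DsRed2, 600 cells/well, 48 h compound exposure at 37C. Laser-scanning cytometry; analysed as GFP (500-530 nm)/RFP (575-640 nm) total intensity ratio; 0.5% DMSO vehicle.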
ALDH1A1 inh: blocks purified human ALDH1A1 activity; Purified ALDH1A1, NADH fluorescence, propionaldehyde substrate; Potency, µM (highest dose often 75.3 µM), actives largely listed as inhibitors; hit rate 7.3% among 220,000; AID 1030; active means well fitted inhibition curve with a large enough effect, not every such curve was filed as active; inconclusive means small, poorly fitted or top-dose-only effect, or another doubt; inactive means no such curve, though single readings can be large or run the other way
Target sequence (P00352 whole entry, looked up): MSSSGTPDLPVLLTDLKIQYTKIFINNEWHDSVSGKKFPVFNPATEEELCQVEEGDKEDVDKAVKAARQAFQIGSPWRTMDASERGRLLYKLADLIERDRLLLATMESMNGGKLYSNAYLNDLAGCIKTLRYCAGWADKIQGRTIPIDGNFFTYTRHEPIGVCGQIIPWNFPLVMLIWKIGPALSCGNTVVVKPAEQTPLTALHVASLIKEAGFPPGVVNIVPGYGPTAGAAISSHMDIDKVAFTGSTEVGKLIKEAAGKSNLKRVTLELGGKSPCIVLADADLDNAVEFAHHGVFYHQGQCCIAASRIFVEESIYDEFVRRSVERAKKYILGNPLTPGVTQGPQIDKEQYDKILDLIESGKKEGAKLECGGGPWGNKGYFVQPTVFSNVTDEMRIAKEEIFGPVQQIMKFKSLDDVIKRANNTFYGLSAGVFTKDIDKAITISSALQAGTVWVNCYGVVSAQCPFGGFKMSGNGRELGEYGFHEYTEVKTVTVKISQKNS
Of the large screens only hits and unclear results are named; the others gave an inactive call. This is a sample that favours compounds with a hit; in the whole collection about 9% have one here. Unless noted, the call rests on the fitted dose curve; in most records, active means well fitted curve in the direction sought with a large enough effect; inconclusive means small, poorly fitted or top-dose-only effect, or another doubt; inactive means no such curve, though single readings can be large; an effect the other way counts as inactive or inconclusive.

COc1ccc(/C=N/NC(=O)CN2CCSCC2)c(OC)c1	ALDH1A1 inh inconclusive (no result: HTT cytoprotect)
O=C1CC(c2ccccc2O)Oc2ccc(O)cc21 (centres undefined)	none (no result: HTT aggregate, Lamin A splicing)
CC(Sc1nc(-c2ccccc2)cc(C(F)(F)F)n1)C(=O)N1CCCCC1 (centres undefined)	HPGD inh 7.1µM
CCc1ccc(N(C(=O)c2ccoc2C)C(C(=O)NC2CCCC2)c2ccc(OC)cc2)cc1 (centres undefined)	none
COc1cccc(Cn2c(=O)c(-c3cc(F)cc(F)c3)nc3cnc(N4CCN(C)CC4)nc32)c1	ALDH1A1 inh inconclusive (no result: HPGD inh, HTT aggregate, Luc counter)
Cc1c(Cl)c(C(=O)NC2C3CC4CC(C3)CC2C4)nn1C (centres undefined)	HPGD inh 20µM, Lamin A splicing inconclusive, ALDH1A1 inh inconclusive
COC(=O)c1ccc(-n2nnnc2SC)cc1	HPGD inh 13µM, HTT aggregate inconclusive, ALDH1A1 inh 28µM
CCN(CC)S(=O)(=O)c1ccc(C)c(NC(=O)CNCCN(C(C)C)C(C)C)c1	none (no result: HPGD inh, Lamin A splicing)
CCN(CC)C1CCN(C(=O)CCc2nnc(CCCCc3ccccc3)o2)C1 (centres undefined)	none (no result: HPGD inh, Lamin A splicing)
CCN(CC)CCCCCOc1ccccc1OC	ALDH1A1 inh 0.028µM
CCOC(=O)/C(C#N)=C1\CC2CCC1(C)C2(C)C (centres undefined)	ALDH1A1 inh 13µM (no result: HPGD inh)
CCn1c(=O)cc(OCC(=O)N2CCCC2)c2ccccc21	none
COc1ccc2c(C)cc(=S)[nH]c2c1	ALDH1A1 inh 32µM (no result: HPGD inh)
O=C1C=CC(=O)N1c1cccc(-c2ccccc2)c1	HTT aggregate inconclusive, ALDH1A1 inh 0.02µM (no result: HPGD inh, Luc counter, Lamin A splicing)
CCc1nnc(NC(=O)CN2CCOCC2)s1	none
O=C1CC(c2ccco2)CC(O)=C1C=Nc1cc(Cl)ccc1O (centres undefined)	HPGD inh 8.9µM, Lamin A splicing inconclusive, ALDH1A1 inh inconclusive
Cc1cccc(-c2n[nH]c(=S)n2C)c1	none (no result: HPGD inh)
O=C(CSc1nc2ccccc2[nH]1)N/N=C/C=C/c1ccccc1[N+](=O)[O-]	HTT aggregate inconclusive, ALDH1A1 inh 4.5µM
C/C=C/Cn1c(SCc2ccccc2)nc2c1c(=O)[nH]c(=O)n2C	HPGD inh 20µM, ALDH1A1 inh 14.1µM
O=C(CSc1nc2ccccc2o1)Nc1ccc(N2CCOCC2)c(Cl)c1	HTT aggregate inconclusive, Lamin A splicing inconclusive, ALDH1A1 inh inconclusive
CCOC(=O)C1=C(C)NC(SCC(=O)OC)=C(C#N)C1c1ccc(C(=O)OC)cc1 (centres undefined)	HPGD inh inconclusive, ALDH1A1 inh inconclusive
Cc1ccc(-n2ncc3c(=O)n(CC(=O)NCc4ccco4)cnc32)cc1	none
O=C(Nc1nnc(-c2ccc3c(c2)CCCC3)o1)c1ccccc1Cl	HTT aggregate 11.2µM
CCOC(=O)c1c(-c2cccc([N+](=O)[O-])c2)csc1NC(=O)CCCOc1ccccc1OC	HPGD inh inconclusive, ALDH1A1 inh 28µM
S=C(NCCN1CCOCC1)Nc1cccc2ccccc12	HTT aggregate 3.5µM
Cc1ccc2c(n1)sc1c(-c3ccc(Br)cc3)c(C#N)c(N)nc12	HPGD inh inconclusive, ALDH1A1 inh inconclusive
Cn1c2c(c(=O)n(C)c1=O)CN(Cc1ccc3c(c1)OCO3)CN2	none
C/C(=N\NC(=O)COc1ccc(C)cc1[N+](=O)[O-])c1cccs1	Lamin A splicing inconclusive, ALDH1A1 inh 14µM (no result: HPGD inh)
COc1ccc(C2C(C#N)=C(N)OC3=C2C(=O)CC(C)(C)C3)cc1 (centres undefined)	ALDH1A1 inh 4.5µM (no result: HPGD inh)
O=S(=O)(NC(=S)NC1CCCCC1)c1ccccc1	ALDH1A1 inh 22µM (no result: HPGD inh, Lamin A splicing)
Cc1ccc[n+](-c2[nH]c(=O)sc2/C=N/NC(=O)c2ccccc2[O-])c1	none (no result: HPGD inh, Luc counter)
CC(=O)C1=C(O)C(=O)N(CC#N)C1c1cccs1 (centres undefined)	ALDH1A1 inh inconclusive
NC(=O)C1CCN(C(=O)c2cc(S(=O)(=O)N3CCOCC3)ccc2Cl)CC1	none (no result: HPGD inh, Lamin A splicing)
O=C(NCCc1ccc(Cl)cc1)C1CCN(C(=O)c2sccc2-n2cccc2)CC1	ALDH1A1 inh 0.5µM
O=c1[nH]c(CSc2nnnn2-c2ccccc2)nc2ccccc12	none (no result: HPGD inh)
COc1ccccc1Oc1nnnn1-c1ccc(C(N)=O)cc1	ALDH1A1 inh 13µM
Cc1ccc(Cn2c(SCC(C)C)nc3c2c(=O)n(C)c(=O)n3C)cc1	ALDH1A1 inh 2µM
C=CCN1C(=O)/C(=C\c2ccco2)C(C(=O)OC)=C1C	HPGD inh 32µM
